From PubChem BioAssay (EPA / NIEHS)
Results filed as inconclusive are left out. The source made the active and inactive calls. How the source made its calls, unless noted: active means hit-call score of the fitted dose curve at least 0.9, where 1 is the maximum; inactive means score below 0.9.

Assays:
[1] = CCTE_Shafer_MEA_dev_firing_rate_mean: CCTE's Neural Network Formation Assay for Mean Firing Rate, Shafer Lab (AID 2284031)
Outline: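 Steps: seed rat cortical cells (1.5 x 10^5/well) with laminin on PEI-coated MEA; dose day 0; record DIV 5/7/9/12, full media and compound exchange after DIV 5 and 9 recordings; compute well-mean firing rate AUC.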

[2] = CCTE_Shafer_MEA_dev_per_burst_spike_percent: CCTE's Neural Network Formation Assay for Percent of Spikes in a Burst, Shafer Lab (AID 2284032)
Outline: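 Value is trapezoidal AUC over recordings on days 5, 7, 9 and 12 of the well-mean fraction of spikes falling in single-electrode bursts; rat cortical cultures exposed continuously from plating, treatment renewed DIV 5 and 9, fitted downward against DMSO.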

[3] = CCTE_Shafer_MEA_dev_active_electrodes_number: CCTE's Neural Network Formation Assay for Number of Active Electrodes, Shafer Lab (AID 2284040; active means hit-call score of the fitted dose curve at least 0.9, where 1 is the maximum;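 further: potency for loss of active electrodes versus DMSO so lower counts are hits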)
Outline: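 Counts electrodes per well firing at least 5 spikes/min, recorded on days 5, 7, 9 and 12 in rat cortical cultures dosed continuously from plating (treatment refreshed DIV 5, 9). Value is the area under the curve over recordings, fitted downward relative to DMSO.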

[4] = CCTE_Shafer_MEA_dev_burst_rate: CCTE's Neural Network Formation Assay for Burst Rate, Shafer Lab (AID 2284042)
Outline: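 Rat primary cortical cultures on PEI/laminin MEA; compound from plating, re-dosed at DIV 5, 9 media change. Single-electrode bursts/recording length, well mean of active electrodes; AUC over DIV 5–12 recordings; loss-of-signal vs DMSO.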

[5] = CCTE_Shafer_MEA_dev_bursting_electrodes_number: CCTE's Neural Network Formation Assay for Number of Bursting Electrodes, Shafer Lab (AID 2284043; active means hit-call score of the fitted dose curve at least 0.9, where 1 is the maximum;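 further: potency is for loss of bursting electrodes relative to DMSO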)
Outline: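 Number of electrodes reaching ≥1 burst every 2 min was recorded at DIV 5, 7, 9 and 12 and collapsed as trapezoidal area under the curve. Cultures were rat cortical neurons on MEA plates, dosed continuously from plating with medium and treatment refreshed on DIV 5 and 9.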

[6] = CCTE_Shafer_MEA_dev_per_burst_interspike_interval: CCTE's Neural Network Formation Assay for Burst Interspike Interval, Shafer Lab (AID 2284044)
Outline: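 Spontaneous activity of maturing rat cortical networks is recorded on DIV 5, 7, 9 and 12 under chronic compound exposure beginning at plating. Endpoint: burst interspike interval well-mean, collapsed into trapezoidal AUC and fitted in the negative direction relative to DMSO.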

[7] = CCTE_Shafer_MEA_dev_burst_duration_mean: CCTE's Neural Network Formation Assay for Mean Burst Duration, Shafer Lab (AID 2284045)
Outline: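 Mean single-electrode burst duration (first to last spike), averaged over bursting electrodes per well, then integrated as area-under-curve across recordings at days 5, 7, 9 and 12. Rat cortical cultures on MEAs, compound present from plating, refreshed at feeds.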

[8] = CCTE_Shafer_MEA_dev_interburst_interval_mean: CCTE's Neural Network Formation Assay for Mean Interburst Interval, Shafer Lab (AID 2284046);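 further: well-mean interburst interval of bursting electrodes as AUC over four recording days; curve fitted for decrease in interburst interval relative to DMSO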
Outline: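 Rat cortical neurons, 1.5 x 10^5 cells/well, 48-well MEA; compound from day 0 through DIV 12, media and treatment renewed DIV 5/9. Recordings DIV 5, 7, 9, 12; well-mean interburst interval → trapezoidal AUC, loss direction vs DMSO.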

[9] = CCTE_Shafer_MEA_dev_inter_network_spike_interval_mean: CCTE's Neural Network Formation Assay for Mean Inter-network Spike Interval, Shafer Lab (AID 2284047)
Outline: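 Primary rat cortical neurons on PEI-coated 48-well MEAs (16 electrodes/well) were exposed from plating day 0 to DIV 12, with dosing renewed at DIV 5 and 9. Recordings at DIV 5, 7, 9, 12 were collapsed by trapezoidal AUC, loss-of-signal fit vs DMSO.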

[10] = CCTE_Shafer_MEA_dev_network_spike_peak: CCTE's Neural Network Formation Assay for Mean Number of Electrodes in Network Spike, Shafer Lab (AID 2284049);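 further: fitted for loss of signal meaning fewer electrodes in network spikes than DMSO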
Outline: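 Rat cortical primary culture, 1.5 x 10^5 cells/well, 48-well MEA (16 electrodes/well). Dosing day 0 through DIV 12, full media/compound exchange DIV 5, 9. AxIS adaptive spike detection; AUC over days 5/7/9/12; loss-of-signal vs DMSO.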

[11] = CCTE_Shafer_MEA_dev_spike_duration_mean: CCTE's Neural Network Formation Assay for Mean Spike Duration, Shafer Lab (AID 2284051);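 further: mean network spike duration pooled as area under curve over DIV 5 to 12 recordings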
Outline: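 Rat cortical primary cultures, 48-well MEA (16 electrodes/well); compound from plating, renewed DIV 5, 9. Network spike duration (AxIS adaptive detector) recorded DIV 5/7/9/12, combined as trapezoidal AUC; loss direction vs DMSO.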

[12] = CCTE_Shafer_MEA_dev_network_spike_duration_std: CCTE's Neural Network Formation Assay for Standard Deviation of Network Spike Duration, Shafer Lab (AID 2284052);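 further: hits are decreases in network spike duration SD versus DMSO vehicle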
Outline: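 Rat cortical cultures, 1.5 x 10^5 cells/well, exposed continuously from plating to DIV 12 with media/compound renewal at DIV 5, 9. Spontaneous activity recorded DIV 5/7/9/12, AxIS adaptive spike detector; AUC across days; negative direction vs DMSO.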

[13] = CCTE_Shafer_MEA_dev_per_network_spike_spike_number_mean: CCTE's Neural Network Formation Assay for Mean Number of Spikes in a Network Spike, Shafer Lab (AID 2284053)
Outline: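 Rat cortical primary cultures on 48-well MEA; compound from day 0, re-dosed with full media change DIV 5, 9. Recorded DIV 5, 7, 9, 12; spikes in 0.05 s window at network-spike peak ÷ total network spikes; AUC; loss vs DMSO.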

[14] = CCTE_Shafer_MEA_dev_per_network_spike_spike_percent: CCTE's Neural Network Formation Assay for Percent of Spikes in a Network Spike, Shafer Lab (AID 2284054)
Outline: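 Metric: fraction of spikes falling in a 0.05 s window at network-spike peaks. Recordings were made on days 5, 7, 9 and 12 and collapsed by trapezoidal AUC. Cultures were rat cortical neurons on MEA plates, dosed continuously from plating, re-dosed at media changes.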

[15] = UKN5_HCS_SBAD2_cell_viability: Viability Assessment in the University of Konstanz (UKN) Leist Lab Neurite Outgrowth Assay in human iPSC-derived immature Dorsal Root Ganglia Neurons (UKN5) (AID 2284056)
Outline: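 iPSC-derived immature peripheral neurons (SBAD2) seeded on Matrigel with CHIR99021, SU5402 and DAPT, dosed 1 h later for 24 h. Viability from Hoechst H-33342 and calcein-AM live staining, high-content imaging; bidirectional fit versus DMSO.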

[16] = CCTE_Shafer_MEA_dev_LDH: CCTE's Lactate Dehydrogenase Assay for Cytotoxicity in the Neural Network Formation Assay, Shafer Lab (AID 2284068; active means hit-call score of the fitted dose curve at least 0.9, where 1 is the maximum;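 further: exposure for twelve days from plating with re-dosing on DIV 5 and 9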)
Outline: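 Rat cortical primary neurons, MEA culture; dosing day 0–12, full medium plus compound exchange DIV 5, 9. Read-out: LDH enzyme activity, spectrophotometric. DMSO = negative control/baseline; signal loss → cytotoxicity.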

[17] = UKN5_HCS_SBAD2_neurite_outgrowth: University of Konstanz (UKN) Leist Lab Neurite Outgrowth Assay in human iPSC-derived immature Dorsal Root Ganglia Neurons (UKN5) (AID 2284070); details: actives raise or lower the signal
Outline: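 Thaw, seed on Matrigel (100.000 cells/cm2), dose 1 h later; at 23 h live-stain with H-33342 and calcein-AM for 60 min; image at 24 h. Neurite area fitted bidirectionally vs DMSO.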

[18] = CCTE_Shafer_MEA_dev_AB: CCTE's Alamar Blue Assay for Cytotoxicity in the Neural Network Formation Assay, Shafer Lab (AID 2284083; active means hit-call score of the fitted dose curve at least 0.9, where 1 is the maximum;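 further: resazurin reduction fluorescence as viability of cultured neurons; twelve days of exposure from plating with re-dosing on DIV 5 and 9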)
Outline: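 Rat cortical primary cultures, 1.5 x 10^5 cells/well on MEA; continuous compound exposure over 12 days of network development, re-dosed with full medium change DIV 5 and 9. Alamar Blue fluorescence; loss of signal = cytotoxicity vs DMSO baseline.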

Measured: AC50

C[n+]1ccc(-c2ccccc2)cc1
active: [3] 4.33 µM | [5] 4.7 µM | [10] 6.52 µM | [16] 4.7 µM
inactive: all other assays above
